Laboratory results taken from PMC7862700, “An all-to-all approach to the identification of sequence-specific readers for epigenetic DNA modifications on cytosine”.

Biological target: ETV6 (Homo sapiens, UniProt P41212 1-452)
Experiment: DAPPL (digital affinity profiling via proximity ligation, sequencing); 10 mM Tris-HCl pH 7.5, 50 mM NaCl, 1 mM DTT, 4% glycerol, room temperature, 30 min; GST-TFs on glutathione beads, 16-mer random dsDNA library, 0.1% formaldehyde crosslink after washing; high values mean tight binding
Settings: protein: recombinant; tags: N-terminal GST; dsDNA, one strand shown
Summary of the method: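 Sequencing on an Illumina NextSeq500 followed washing, crosslinking with 0.1% formaldehyde, proximity ligation (BsaI/T4 ligase, 1 h, 37 °C) and PCR amplification of pools that had been incubated for 30 min at room temperature with 200 nmole of a random double-stranded 16-mer DNA library in Tris/NaCl/DTT/glycerol buffer. Each pool held DNA-barcoded human transcription factors, expressed in yeast as GST fusions and captured on glutathione beads, plus a tag-only sample. Binding signal is a hexamer's read frequency for a factor divided by its frequency in the tag-only sample.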

ETV6, sequence (P41212 whole entry): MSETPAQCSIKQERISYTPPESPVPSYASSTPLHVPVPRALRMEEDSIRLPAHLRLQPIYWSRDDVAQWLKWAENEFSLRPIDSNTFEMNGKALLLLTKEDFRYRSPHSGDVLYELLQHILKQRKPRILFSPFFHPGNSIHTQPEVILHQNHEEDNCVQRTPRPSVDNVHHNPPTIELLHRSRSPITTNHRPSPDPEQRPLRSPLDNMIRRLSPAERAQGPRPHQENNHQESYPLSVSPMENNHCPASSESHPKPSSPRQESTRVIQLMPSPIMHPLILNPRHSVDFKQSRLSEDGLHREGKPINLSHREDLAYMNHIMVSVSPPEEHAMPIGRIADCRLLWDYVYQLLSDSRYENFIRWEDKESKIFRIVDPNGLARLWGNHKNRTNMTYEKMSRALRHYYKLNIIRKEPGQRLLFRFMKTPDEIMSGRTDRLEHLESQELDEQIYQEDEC

Row | Sequence | binding signal
1 | AGTATT | 1.32 fold enrichment (6-mer frequency, TF over GST control)
2 | GCTCTC | 1.43 fold enrichment (6-mer frequency, TF over GST control)
3 | AAAAAT | 1.35 fold enrichment (6-mer frequency, TF over GST control)
4 | TCGACC | 1.3 fold enrichment (6-mer frequency, TF over GST control)
5 | ACAGCT | 1.08 fold enrichment (6-mer frequency, TF over GST control)
6 | TGATGG | 1.21 fold enrichment (6-mer frequency, TF over GST control)
7 | TGATGC | 1.52 fold enrichment (6-mer frequency, TF over GST control)
8 | CCTATA | 1.39 fold enrichment (6-mer frequency, TF over GST control)
9 | TAAGTT | 1.49 fold enrichment (6-mer frequency, TF over GST control)
10 | TTACGG | 1.26 fold enrichment (6-mer frequency, TF over GST control)
11 | TTGATA | 1.14 fold enrichment (6-mer frequency, TF over GST control)
12 | GCTTTC | 1.23 fold enrichment (6-mer frequency, TF over GST control)
13 | AATGTT | 1.63 fold enrichment (6-mer frequency, TF over GST control)
14 | TAATTT | 1.39 fold enrichment (6-mer frequency, TF over GST control)
15 | CCTTGA | 1.23 fold enrichment (6-mer frequency, TF over GST control)
16 | GTTCTT | 1.15 fold enrichment (6-mer frequency, TF over GST control)
17 | CCGAAT | 1.22 fold enrichment (6-mer frequency, TF over GST control)
18 | CCATAA | 1.21 fold enrichment (6-mer frequency, TF over GST control)
19 | CTCTCA | 1.36 fold enrichment (6-mer frequency, TF over GST control)
20 | AAATAA | 1.5 fold enrichment (6-mer frequency, TF over GST control)

Row | Sequence | binding signal
21 | ACTCTG | 1.23 fold enrichment (6-mer frequency, TF over GST control)
22 | TCTCGT | 1.18 fold enrichment (6-mer frequency, TF over GST control)
23 | TTAACT | 1.17 fold enrichment (6-mer frequency, TF over GST control)
24 | ATGAAA | 1.1 fold enrichment (6-mer frequency, TF over GST control)
25 | GCGATG | 1.18 fold enrichment (6-mer frequency, TF over GST control)
26 | ACTAAC | 1.22 fold enrichment (6-mer frequency, TF over GST control)
27 | ATCTCT | 1.27 fold enrichment (6-mer frequency, TF over GST control)
28 | ACTAGC | 1.2 fold enrichment (6-mer frequency, TF over GST control)
29 | TATTCA | 1.3 fold enrichment (6-mer frequency, TF over GST control)
30 | TTTTAT | 1.36 fold enrichment (6-mer frequency, TF over GST control)
31 | GTTATT | 1.2 fold enrichment (6-mer frequency, TF over GST control)
32 | TTCTAC | 1.49 fold enrichment (6-mer frequency, TF over GST control)
33 | GCTTCT | 1.45 fold enrichment (6-mer frequency, TF over GST control)
34 | AGTGCT | 1.52 fold enrichment (6-mer frequency, TF over GST control)
35 | ATCGAT | 1.11 fold enrichment (6-mer frequency, TF over GST control)
36 | TCTCAG | 1.34 fold enrichment (6-mer frequency, TF over GST control)
37 | CTTCTG | 1.38 fold enrichment (6-mer frequency, TF over GST control)
38 | GCTCTA | 1.09 fold enrichment (6-mer frequency, TF over GST control)
39 | ACTTTA | 1.18 fold enrichment (6-mer frequency, TF over GST control)
